Bioassay records deposited in PubChem by National Center for Advancing Translational Sciences (NCATS).
JMJD2A Tudor – inhibitors of human JMJD2A Tudor domain. O75164. AlphaScreen JMJD2A-Tudor / H3K4me3 peptide binding. Potency, µM (top dose mostly 114 µM), usual class: inhibitors. hit rate 4.4% among 390,000; further: nearly all actives have a fitted effect of over 50% in size
Sfp inh – inhibitors of Bacillus subtilis Sfp phosphopantetheinyl transferase. Q9F4F7. hit rate 3.5% among 310,000. AID 1490. Biochemical Sfp PPTase activity, qHTS. Potency, µM, usual class: inhibitors;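 further: the enzyme is Sfp with the accession as filed and its product quenches rhodamine fluorescence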
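Buffer: 50 mM Hepes-Na pH 7.6, 10 mM MgCl2, 0.01% Nonidet P-40, 0.01% BSA. Enzyme 15 nM, pre-exposed to compound 15 min; substrates then added and fluorescence change tracked over 30 min.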
BAZ2B inh – BAZ2B (human) inhibition. AlphaScreen BAZ2B-H3K14Ac peptide displacement. Potency, µM (highest dose often 114 µM), actives largely listed as inhibitors. hit rate 4.4% among 360,000. AID 504333; further: nearly all actives have a fitted effect of over 60% in size
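BAZ2B 50 nM plus b-H3(5-23)K14Ac 50 nM, PBS pH 7.4/0.01% Tween-20, 30 min RT; compound added (max 110 uM), 30 min RT; streptavidin donor/Ni-chelate acceptor beads 10 ug/mL final, 20 min dark; AlphaScreen read.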
HP1b chromo inh – blocks HP1-beta chromodomain binding to methylated histone tails; P83916; AlphaScreen HP1-beta / biotin-H3K9me3 peptide binding; Potency, µM (highest dose often 114 µM), usual class: inhibitors; hit rate 0.56% among 390,000; further: nearly all actives have a fitted effect of over 70% in size
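Compound inhibition of the preformed complex between 50 nM HP1-beta and 50 nM biotinylated H3K9me3 peptide was read by AlphaScreen. Buffer was PBS pH 7.4 with 0.01% Tween-20. Incubations ran 30 min at room temperature, with 10 ug/mL donor/acceptor beads.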
G9a inh – G9a (human) methyltransferase inhibition; AID 504332; Potency, µM (highest dose often 102 µM), actives largely listed as inhibitors; G9a H3K9 monomethylation, AlphaScreen, 2 h; Q96KQ7; hit rate 8.8% among 350,000; further: nearly all actives have a fitted effect of over 75% in size
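Signal arises when biotinylated H3K9 peptide, once monomethylated, bridges streptavidin donor and antibody-captured acceptor beads. Enzyme at 20 nM was preincubated 15 min with test compounds; peptide 500 nM and SAM 20 uM then reacted for 2 h.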
L3MBTL1 block – blocks human L3MBTL1; AlphaScreen L3MBTL1–H3K9me1 peptide binding; Potency, µM (series often up to 57.1 µM), most hits filed as inhibitors; hit rate 0.66% among 230,000; Q9Y468; further: nearly all actives have a fitted effect of over 60% in size
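Displacement of a biotinylated histone H3(1-15) peptide monomethylated at Lys9 (75 nM) from L3MBTL1 (50 nM) was measured by AlphaScreen after a 30 min room-temperature compound incubation; cefsulodin titration served as intraplate control.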
A number is an active result; 0 = inactive; ? = inconclusive; - = no result given; ! = a repeat was not active; [ ] = dose if it differs, or a comment. Compounds with a hit are over-represented: about 12% of the library has one in this group of screens. The call rests on the fitted dose curve; in most records, active means well fitted curve in the direction sought with a large enough effect; inconclusive means small, poorly fitted or top-dose-only effect, or another doubt; inactive means no such curve, though single readings can be large; an effect the other way counts as inactive or inconclusive.

SMILES	JMJD2A Tudor	Sfp inh	BAZ2B inh	HP1b chromo inh	G9a inh	L3MBTL1 block
COc1cnc(-c2ccccn2)nc1Oc1ccc(F)cc1F	0	0	40µM	0	0	?
CC(C)[C@@H]1NC(=O)[C@H](CCCCN)NC(=O)[C@@H](Cc2c[nH]c3ccccc23)NC(=O)[C@H](Cc2ccc(O)cc2)NC(=O)[C@@H](NC(=O)[C@H](N)Cc2ccccc2)CSSC[C@@H](C(=O)N[C@@H](Cc2c[nH]c3ccccc23)C(N)=O)NC1=O	-	0	-	-	-	-
CCOC(=O)C(=O)/C(C#N)=C/Nc1ccc(F)cc1	0	0	?	0	35.5µM	-
Brc1cccc(OCCSc2ncccn2)c1	?	0	0	0	0	0
O=C(NCc1ccccc1)C(c1ccncc1)N(C(=O)c1csnn1)c1cccc(F)c1 (stereo not given)	0	0	0	0	?	-
COc1ccc(CCN2C(=O)/C(=C\c3ccco3)SC2=S)cc1OC	0	17.8µM	8.91µM	0	44.7µM	17.8µM
COc1ccc(C2C(C(C)=O)=C(O)C(=O)N2c2nccs2)cc1OC (stereo not given)	?	0	0	0	?	0
N#CC1=C(N)OC2=C(CC/C2=C\c2ccc(F)cc2)C1c1ccc(F)cc1 (stereo not given)	-	0	0	-	?	0
O=C(CCc1c[nH]c2ccccc12)NCCc1ccc(O)cc1	0	0	0	0	0	-
C/C(=N\N=c1/scc(C)n1Cc1ccco1)c1cccc([N+](=O)[O-])c1	25.1µM	?	10µM	?	?	?
O=C(NC1CCCCC1)C(c1ccncc1)N(C(=O)c1csnn1)c1ccccc1F (stereo not given)	0	0	0	0	0	-
CCOc1ccc(-c2n[nH]c(C)c2-c2ccccc2OC)c(O)c1	0	0	0	0	0	0
COC(=O)c1ccc(C(=O)N2CCCC(Nc3ccc(C(C)C)cc3)C2)cc1 (stereo not given)	?	0	?	0	79µM	-
COC(Cc1n[nH]c(=S)n1-c1ccc(Cl)cc1)OC	14µM	0	0	0	?	0
COC1=C/C(=C/c2c(N)n3nc(CC(=O)N4CCCCC4)sc3nc2=O)C=CC1=O	0	0	0	0	?	-
CC1CCC2C(C)C3C(CC4[C@@H]5CC=C6C[C@@H](O)CC[C@]6(C)C5CC[C@]34C)N2C1 (stereo not given in full)	-	0	-	-	-	-
CCN(CC)c1ccc(/C=N/N2CCOCC2)c(O)c1	0	0	0	0	?	0
CC[n+]1ccc(/C=C/c2c[nH]c3ccccc23)cc1	?	0	0	0	-	0
Cc1cccc(C)c1NC(=O)CN(C)C(=O)c1cccc(-n2cccc2)c1	8.91µM	-	50.1µM	?	50.1µM	28.2µM
CN(C)c1ccc(C(=C2C=CC(=[N+](C)C)C=C2)c2ccc(N(C)C)cc2)cc1	-	45µM!	-	-	?	-
CC(=O)NC(CC(=O)Nc1ccc(S(=O)(=O)N2CCCCC2)cc1)c1ccccc1 (stereo not given)	0	0	0	0	0[12.7 µM]	-
COc1ccccc1N(CC(=O)NC1CCCCC1)S(=O)(=O)c1ccccc1	0	0	0	0	0	-
CSCC[C@H](NC(=O)N1CCn2c1nc1ccccc12)C(=O)NCc1ccc(C)cc1	0	0	?	0	32µM	-
CC(C)C[C@@H](CC(=O)N[C@@H](CCCN)CC(=O)N[C@@H]1CCNC[C@H]1C(=O)N[C@H](CC(=O)N[C@@H](CCC(=O)O)CC(=O)O)CC(C)C)NC(=O)[C@@H]1CCCC[C@H]1N	-	0	-	-	-	-
Cc1ccnc(SCC(=O)O)n1	0	0	0	0	0	0
SMILES	JMJD2A Tudor	Sfp inh	BAZ2B inh	HP1b chromo inh	G9a inh	L3MBTL1 block
Cc1cc(O)ccc1Nc1nc2ccccc2nc1Nc1ccc(O)cc1C	89µM	56µM	50µM	0	4.5µM	0
CCCC1CC(C)(C(=O)CSc2n[nH]c(-c3ccccc3)n2)OC1=O (stereo not given)	35µM	79µM	?	0	32µM	-
COc1ccc(/C=N/NC(=O)C[n+]2ccccc2)c(OC)c1	0	0	0	0	0	0
CCCc1cc(N2CCN(C(=O)c3ccco3)CC2)n2c(nc3ccccc32)c1C#N	0	56.2µM	0	0	15.8µM	-
Cc1ccccc1Nc1c(-c2cccnc2)nc2cccc(C)n12	0	0	?	0	0	-
O=C(Nc1cc(N2CCOCC2)ncn1)NC1(C(F)(F)F)Oc2ccccc2O1	89µM	0	0	0	2.2µM	0[11.4 µM]
CCN1CCN(Cc2c(O)ccc3oc(C)c(C(=O)Nc4ccc(OC)cc4)c23)CC1	0	-	0	0	0	-
CC(C)(C)n1cn[nH]c1=S	0	0	0	0	25.1µM	-
CCN(CC)C(=O)c1sc(NC(=O)Cc2cccs2)c(C#N)c1C	0	0	0	0	0	0
COc1ccc(NC(=O)c2ccc(NC(=O)CSc3nccc(=O)[nH]3)cc2)cc1	?	0	56.2µM	0	?	-
O=C(NC(=S)Nc1ccc(NC(=O)c2ccco2)cc1)c1ccccc1	35.5µM	0	0	0	?	0
